Measurements reported in PubChem BioAssay (NCATS).
Where “and” joins values, the source holds several entries; their conditions need not be identical. Equal entries are not always repeated. Inconclusive results are not listed. Calls of active or inactive are those of the source. Unless noted, the call rests on the fitted dose curve; in most records, active means well fitted curve in the direction sought with a large enough effect; inconclusive means small, poorly fitted or top-dose-only effect, or another doubt; inactive means no such curve, though single readings can be large; an effect the other way counts as inactive or inconclusive.

Assays:
[1] = qHTS assay for small molecule antagonists of retinoid X receptor alpha signaling (AID 588546; active means well fitted inhibition curve with a large enough effect in the signal ratio, with a control signal flat, not every such curve was filed as active; the % refers to the signal ratio;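 further: cells stimulated with 9-cis-retinoic acid as agonist; on the % scale 0 is the no-effect control and ±100 the full control effect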); settings: HEK293T RXRa-UAS-bla, beta-lactamase ratio, antagonist mode; measured here: W530 green channel, cytotoxicity proxy
Method in brief: (§1)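 Beta-lactamase reporter inhibition, read as CCF4 fluorescence ratio (ex 405, em 460/530 nm) after 2 h at RT. HEK293T UAS-bla cells, 2500/well, were stimulated with 9-cis-RA at 500 or 100 nM final alongside test compound for 18 h at 37 C.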

[2] = molecular target: Retinoic acid receptor RXR-alpha (Homo sapiens) (UniProt P19793); test: as above; settings: HEK293T RXRa-UAS-bla, beta-lactamase ratio, antagonist mode
Method in brief: as §1

[3] = molecular target: Thyroid hormone receptor beta (Homo sapiens) (UniProt P10828); test: qHTS assay for small molecule antagonists of thyroid hormone receptor beta signaling (AID 588547; active means well fitted inhibition curve with a large enough effect in the signal ratio, with a control signal flat, not every such curve was filed as active; the % refers to the signal ratio;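 further: cells stimulated with 0.4 nM T3 agonist during compound exposure; on the % scale 0 is the no-effect control and ±100 the full control effect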); settings: TR-UAS-bla HEK293, beta-lactamase ratio, antagonist mode, 18 h
Method in brief: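 TR-UAS-bla GripTite HEK293 cells in 2% charcoal/dextran FBS medium; compounds 0.59 nM to 92 uM with T3 at 0.4nM final, 18 h at 37 C. Beta-lactamase read by CCF4 fluorescence (460/530 nm); Hill fits gave IC50 and efficacy.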

[4] = molecular target: Voltage-gated inwardly rectifying potassium channel KCNH2 (Homo sapiens) (UniProt Q12809); test: qHTS Assay for Small Molecule Inhibitors of the Human hERG Channel Activity (AID 588834); settings: U2OS BacMam hERG, FluxOR thallium flux fluorescence; series mostly up to 46.1 µM;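 further: top concentration of the series differs between compounds; on the % scale 0 is the no-effect control and ±100 the full control effect; lower thallium flux fluorescence means stronger hERG block; nearly all actives have a fitted effect of over 50% in size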
Method in brief: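 U2OS cells BacMam-transduced with hERG, 2000 cells/well, compound ~10 min at 37 °C before stimulation buffer. FluxOR thallium flux fluorescence read kinetically on FDSS; decrease indicates block; AC50 from Hill fits.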

[5] = molecular target: Luciferin 4-monooxygenase (Photinus pyralis) (UniProt P08659); test: Biochemical firefly luciferase enzyme assay for NPC (AID 624030);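 further: purified P. pyralis luciferase at 10 nM with luciferin and ATP substrate; 0% = DMSO and -100% = full luciferase inhibition by PTC124 control; nearly all actives have a fitted effect of over 70% in size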; settings: purified P. pyralis luciferase, luminescence, 5 min; series mostly up to 58.6 µM
Method in brief: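 Purified P. pyralis luciferase at 10 nM in 50 mM Tris Acetate (final), luminescence read within 5 minutes of enzyme addition to compounds. Activity normalised to PTC124 versus DMSO; concentration-response curves classed by r2, magnitude and activity.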

[6] = S16 Schwann cell viability assay (CellTiter-Glo assay) (AID 624031); settings: S16 rat Schwann cells viability, 24 h; series mostly up to 57.5 µM;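 further: native untransfected S16 rat Schwann cells; cellular ATP luminescence as a viability measure; plate controls were DMSO-treated cells for no effect and cell-free wells for full effect; nearly all actives have a fitted effect of over 70% in size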
Method in brief: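 Rat S16 Schwann cells without reporter constructs received compound or DMSO for 24 h at 37 °C under 5% CO2. Cellular ATP was then quantified by CellTiter-Glo luminescence, with vehicle wells defined as 0% activity and cell-free wells as reference.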

[7] = S16 Schwann cell PMP22 intronic element firefly luciferase assay (AID 624032); settings: S16 rat Schwann cells, PMP22 element FLuc, 24 h; series mostly up to 57.5 µM;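 further: plate controls were DMSO for no effect and PTC124 positive control mean for full effect; nearly all actives have a fitted effect of over 30% in size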
Method in brief: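 Rat S16 Schwann cells stably carrying firefly luciferase driven by a PMP22 intronic element, in 10% FBS, treated 24 h at 37 C. ONE-Glo luminescence normalized to PTC124 control and DMSO (0%); curves classed by r2, magnitude and activity.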

[8] = S16 Schwann cell PMP22 intronic element beta-lactamase assay (AID 624044; calls by dose curve;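 further: 0% = DMSO and -100% = potassium clavulanate positive control; nearly all actives have a fitted effect of over 15% in size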); settings: S16 rat Schwann cells, PMP22 element beta-lactamase FRET, 24 h; ratio activity, negative = inhibition: at 38.3 µM (top of the series) unless noted
Method in brief: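 Rat S16 Schwann cells with beta-Lac driven by a PMP22 intronic element, compound-treated 24 h at 37 °C. LiveBLAzer FRET B/G read: 460 nm normalized to potassium clavulanate vs DMSO; 535 nm FRET as viability; concentration-effect curves classified.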

Voltage-gated inwardly rectifying potassium channel KCNH2 (Homo sapiens), sequence (Q12809 whole entry, looked up): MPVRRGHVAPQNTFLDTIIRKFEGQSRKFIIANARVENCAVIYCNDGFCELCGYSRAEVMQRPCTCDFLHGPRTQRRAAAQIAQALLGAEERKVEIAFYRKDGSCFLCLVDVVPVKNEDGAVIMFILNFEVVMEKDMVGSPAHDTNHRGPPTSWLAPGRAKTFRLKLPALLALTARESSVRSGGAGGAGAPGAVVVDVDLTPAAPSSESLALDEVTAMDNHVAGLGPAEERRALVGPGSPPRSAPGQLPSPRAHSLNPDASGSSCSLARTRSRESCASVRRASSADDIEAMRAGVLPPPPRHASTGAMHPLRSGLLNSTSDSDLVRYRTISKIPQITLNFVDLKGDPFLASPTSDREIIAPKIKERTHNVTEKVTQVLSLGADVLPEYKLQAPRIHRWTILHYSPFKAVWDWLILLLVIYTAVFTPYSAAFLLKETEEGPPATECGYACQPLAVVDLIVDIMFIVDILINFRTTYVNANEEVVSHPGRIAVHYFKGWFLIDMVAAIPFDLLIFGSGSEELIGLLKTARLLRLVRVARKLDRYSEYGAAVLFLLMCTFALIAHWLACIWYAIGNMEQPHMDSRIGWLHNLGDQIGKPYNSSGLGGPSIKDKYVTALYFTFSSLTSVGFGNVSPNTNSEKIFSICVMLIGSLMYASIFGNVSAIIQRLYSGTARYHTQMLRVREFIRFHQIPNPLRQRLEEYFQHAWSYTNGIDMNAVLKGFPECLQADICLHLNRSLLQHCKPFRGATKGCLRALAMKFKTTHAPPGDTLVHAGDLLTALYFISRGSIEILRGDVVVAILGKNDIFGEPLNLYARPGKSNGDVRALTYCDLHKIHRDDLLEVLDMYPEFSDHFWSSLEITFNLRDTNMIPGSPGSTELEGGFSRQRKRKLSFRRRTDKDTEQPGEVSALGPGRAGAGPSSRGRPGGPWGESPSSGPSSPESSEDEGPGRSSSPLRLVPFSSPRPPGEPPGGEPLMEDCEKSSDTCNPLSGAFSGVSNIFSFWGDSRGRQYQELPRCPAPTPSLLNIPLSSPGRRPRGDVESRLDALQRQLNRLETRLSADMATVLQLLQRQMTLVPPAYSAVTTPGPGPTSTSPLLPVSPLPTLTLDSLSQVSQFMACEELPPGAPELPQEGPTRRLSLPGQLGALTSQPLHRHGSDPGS
Retinoic acid receptor RXR-alpha (Homo sapiens), sequence (P19793 whole entry, looked up): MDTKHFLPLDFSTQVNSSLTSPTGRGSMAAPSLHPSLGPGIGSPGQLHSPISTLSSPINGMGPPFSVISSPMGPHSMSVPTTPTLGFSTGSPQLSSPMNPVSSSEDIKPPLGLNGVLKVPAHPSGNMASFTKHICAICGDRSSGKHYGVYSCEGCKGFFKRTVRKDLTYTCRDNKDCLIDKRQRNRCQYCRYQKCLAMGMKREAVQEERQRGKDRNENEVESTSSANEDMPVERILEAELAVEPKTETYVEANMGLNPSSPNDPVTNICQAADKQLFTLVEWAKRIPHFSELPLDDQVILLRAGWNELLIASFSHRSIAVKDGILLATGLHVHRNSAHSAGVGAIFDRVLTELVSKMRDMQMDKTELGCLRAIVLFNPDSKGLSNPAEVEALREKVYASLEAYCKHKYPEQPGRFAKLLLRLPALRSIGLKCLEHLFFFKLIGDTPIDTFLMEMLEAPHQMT
Thyroid hormone receptor beta (Homo sapiens), sequence (P10828 whole entry, looked up): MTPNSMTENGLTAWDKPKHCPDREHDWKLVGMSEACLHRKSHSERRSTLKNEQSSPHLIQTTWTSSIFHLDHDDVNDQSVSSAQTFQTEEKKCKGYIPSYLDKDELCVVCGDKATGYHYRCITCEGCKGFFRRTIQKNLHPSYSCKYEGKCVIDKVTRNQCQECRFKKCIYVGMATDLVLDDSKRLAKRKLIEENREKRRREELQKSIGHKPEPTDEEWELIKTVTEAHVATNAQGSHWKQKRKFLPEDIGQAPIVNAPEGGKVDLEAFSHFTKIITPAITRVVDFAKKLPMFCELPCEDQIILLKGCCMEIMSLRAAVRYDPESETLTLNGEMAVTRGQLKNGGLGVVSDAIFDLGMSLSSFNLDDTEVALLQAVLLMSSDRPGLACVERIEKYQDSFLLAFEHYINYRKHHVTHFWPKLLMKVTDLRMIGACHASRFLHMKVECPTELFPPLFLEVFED
Luciferin 4-monooxygenase (Photinus pyralis), sequence (P08659 whole entry, looked up): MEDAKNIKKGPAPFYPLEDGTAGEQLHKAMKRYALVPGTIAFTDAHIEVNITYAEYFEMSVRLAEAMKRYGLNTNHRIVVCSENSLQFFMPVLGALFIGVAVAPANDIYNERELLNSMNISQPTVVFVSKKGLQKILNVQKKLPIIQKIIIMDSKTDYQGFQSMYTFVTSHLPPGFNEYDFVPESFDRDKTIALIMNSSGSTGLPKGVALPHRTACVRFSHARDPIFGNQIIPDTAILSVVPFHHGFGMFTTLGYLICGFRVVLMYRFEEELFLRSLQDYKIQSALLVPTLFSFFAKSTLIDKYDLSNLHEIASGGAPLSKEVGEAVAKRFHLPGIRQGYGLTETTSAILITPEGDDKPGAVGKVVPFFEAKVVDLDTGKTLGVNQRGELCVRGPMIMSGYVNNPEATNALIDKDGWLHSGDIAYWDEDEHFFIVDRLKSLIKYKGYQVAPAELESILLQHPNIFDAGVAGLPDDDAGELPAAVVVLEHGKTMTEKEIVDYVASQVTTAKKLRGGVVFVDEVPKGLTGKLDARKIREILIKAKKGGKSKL

Compound | max response [1] | max response [2] | activity change % (negative = inhibition) [3] | Potency [4] | Potency [5] | Potency [6] | Potency [7] | ratio activity, negative = inhibition [8]
OCl | 1.84% | 40.5% (inactive) | -3.27% (inactive) | inactive | inactive | inactive | inactive | –
O=C(OCc1ccccc1)c1ccc(O)cc1 | -3.09% | -35.8% (inactive) | 27.2% (inactive) | inactive | – | inactive | inactive | -2.42% (inactive)
CC1=CCC2CC1C2(C)C (stereo not given) | -2.11% | 2.29% (inactive) | 6.5% (inactive) | inactive | inactive | inactive | inactive | 2.01% (inactive)
NC(N)=O | -4.99% | -5.2% (inactive) | -11.3% (inactive) | inactive | inactive | inactive | inactive | 0.531% (inactive)
OC[C@H]1O[C@@](CO)(O[C@H]2O[C@H](CO)[C@@H](O)[C@H](O)[C@H]2O)[C@@H](O)[C@@H]1O | -3.43% | 4.65% (inactive) | -5.25% (inactive) | inactive | inactive | inactive | inactive | 0% (inactive)
Cc1ncc[nH]1 | 2.25% | 11.5% (inactive) | -11.5% (inactive) | inactive | inactive | inactive | inactive | -0.768% (inactive)
O.O.O.O.O.O.O.O=S(=O)([O-])[O-].[Co+2] | -11.7% | 6.5% (inactive) | 12.3% (inactive) | inactive | inactive | inactive | – | -3.44% (inactive)
COC(=O)c1ccccc1O | 1.7% and -5.56% | -1.72% (inactive) and -1.77% (inactive) | -3.85% (inactive) | inactive | inactive | inactive | inactive | –
O=P(O)(O)O | 6.72% | 2.87% (inactive) | -9.56% (inactive) | inactive | inactive | inactive | – | 2.1% (inactive)
CC(C)CCC[C@@H](C)[C@H]1CC[C@H]2[C@@H]3CC=C4C[C@@H](O)CC[C@]4(C)[C@H]3CC[C@]12C | 11.8% | -19.4% (inactive) | -1.74% (inactive) | inactive | inactive | inactive | inactive | 7.26% (inactive)
O=c1n(CC2CO2)c(=O)n(CC2CO2)c(=O)n1CC1CO1 (stereo not given) | 19.5% | -59.1% (inactive) | -18.3% (inactive) and -20.3% (inactive) | inactive | inactive | inactive | – | -25.3% (inactive)
Nc1ncnc2c1ncn2[C@H]1CC[C@@H](CO)O1 | 0.911% | -6.41% (inactive) | -11% (inactive) and 4.8% (inactive) | – | inactive | inactive | inactive | –
Oc1cccc(O)c1O | -1.33% | -0.897% (inactive) | -26.7% (inactive) | inactive | inactive | inactive | inactive | -1.18% (inactive)
Nc1nccs1 | -5.85% | 4.13% (inactive) | 8.98% (inactive) | inactive | inactive | inactive | inactive | –
OC[C@H]1O[C@@H]2O[C@H]3[C@H](O)[C@@H](O)[C@@H](O[C@H]4[C@H](O)[C@@H](O)[C@@H](O[C@H]5[C@H](O)[C@@H](O)[C@@H](O[C@H]6[C@H](O)[C@@H](O)[C@@H](O[C@H]7[C@H](O)[C@@H](O)[C@@H](O[C@H]1[C@H](O)[C@H]2O)O[C@@H]7CO)O[C@@H]6CO)O[C@@H]5CO)O[C@@H]4CO)O[C@@H]3CO | 2.15% and -14.7% | -7.96% (inactive) and -14.1% (inactive) | 12.7% (inactive) and -5.44% (inactive) | inactive | inactive | inactive | – | 1.18% (inactive)
OB(O)O | -7.19% and -10.5% | 9.01% (inactive) and 7.69% (inactive) | 3.84% (inactive) and -13.5% (inactive) | – | inactive | inactive | inactive | 0.47% (inactive)
[O-][N+](=Nc1ccccc1)c1ccccc1 | -0.56% | 1.34% (inactive) | 7.57% (inactive) | – | – | inactive | – | –
C/C=C/C=C/C(=O)O | -4.17% | 25.3% (inactive) | 1.05% (inactive) | inactive | inactive | inactive | inactive | –
CO[C@@H]1[C@H](OC(=O)/C=C/C=C/C=C/C=C/C(=O)O)CC[C@]2(CO2)[C@H]1[C@@]1(C)O[C@@H]1CC=C(C)C | -0.294% | 18.1% (inactive) | 15% (inactive) | inactive | – | – | – | –
CC1=CC(=O)NS(=O)(=O)O1 | -6.4% and -5.89% | -5.24% (inactive) and 0.185% (inactive) | 2.81% (inactive) | inactive | inactive | inactive | inactive | 1.96% (inactive)
